Most compounds without a hit are left out; they make up all but 6.3% or so of the library.
TIM10 inh: growth inhibitors of isogenic TIM10 control yeast, primary screen, counter-screen for tim10-1 yeast inhibitor project, luminescence, uHTS; S. cerevisiae TIM10 strain growth, BacTiter-Glo luminescence, 24 h; inhibition, % at 10 µM; 1.4% of 330,000 active; AID 463195, 2010;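 active = inhibition of 40% or more at the single tested concentration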;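 note: wild-type TIM10 isogenic control strain grown at permissive 25 °C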
tim10-1 inh: growth inhibitors of tim10-1 mutant yeast, primary screen, luminescence, uHTS; S. cerevisiae tim10-1 ts strain growth, BacTiter-Glo, 24 h; inhibition, % at 20 µM; AID 463190, 2010; 2.2% of 330,000 active;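 active = inhibition of at least 40%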;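 note: mutant grown at 25 °C; 0% = DMSO wells with yeast and 100% = wells holding no yeast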
Mdm2 MdmX PPI: inhibitors of human Mdm2-MdmX association, primary screen, cell-based, luminescence, split luciferase, SaOS-2, uHTS. Protein Mdm4 (Homo sapiens) + E3 ubiquitin-protein ligase Mdm2 (Homo sapiens), …. SaOS-2 split-luciferase Mdm2/MdmX complementation. inhibition, % at 8 µM. 3% of 330,000 active;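 active = inhibition of at least 50% at 8 µM in the primary screen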
MPTP block: mitochondrial permeability transition pore inhibitors, primary screen, biochemical, isolated mouse mitochondria, absorbance | Ca2+ swelling absorbance, 30 min | inhibition, % at 10 µM | 1.4% of 360,000 active | AID 602449, 2012;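 active = inhibition of 50% or more, scaled per plate between neutral and stimulator controls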;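 note: 0% = DMSO wells given calcium and 100% = 1 mM EGTA wells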
tim23-1 inh: growth inhibitors of tim23-1 mutant yeast, primary screen, luminescence, uHTS. inhibition, % at 20 µM. 1.3% of 330,000 active. S. cerevisiae tim23-1 growth, BacTiter-Glo luminescence, 24 h. AID 463212, 2010;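 active = growth inhibition of the mutant yeast at or above 50%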;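 note: temperature-sensitive mutant grown at 25 °C; plate controls were DMSO-treated mutant yeast for no effect and medium wells lacking yeast for full effect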
Mdm2 MdmX conf: Mdm2-MdmX complex disruptors, retested hits, confirmation, luminescence, single concentration; shares compounds with Mdm2 MdmX PPI; Mdm2-MdmX binding, luminescent assay; inhibition, % at 8 µM; 55% of 10,000 active; in the data active = inhibition above about 40%
Full FLuc ctr: full-length luciferase signal inhibition, confirmation, counter-screen for Mdm2/MdmX interaction inhibitor project, cell-based, single concentration, SaOS-2; shares compounds with Mdm2 MdmX PPI; SaOS-2 full-length luciferase counterscreen, luminescence; inhibition, % at 8 µM; 77% of 6,200 active;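 active = mean inhibition at 8 µM reaching about 37%, which flags the compound as non-specific, limit read from the data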;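 note: p53-null SaOS-2 cells with luciferase driven by a doxycycline-inducible promoter; compound on cells about two nights before reading with doxycycline added after day one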
Starred values were filed as active, the others as inactive; nt = no result shown.

SMILES	TIM10 inh	tim10-1 inh	Mdm2 MdmX PPI	MPTP block	tim23-1 inh	Mdm2 MdmX conf	others
CCn1cc(Cl)c(C(=O)N2N=C(c3ccc4ccccc4c3)CC2c2ccccc2O)n1 (centres undefined)	8	15	69*	5	15	40*	Full FLuc ctr=57*
CCc1ccc(/C=N/NC(=O)c2cc(-c3ccncc3)nc3ccccc23)s1	17	32	52*	0	36	62*	Full FLuc ctr=80*
O=c1cc(-c2cccc(F)c2)[nH]c2ccccc12	-2	-24	52*	0	-7	75*	Full FLuc ctr=78*
CC(C)C[C@H]1CN=C(Nc2ccccc2)N1CCCC1CCCCC1	-3	11	50*	4	-22	24
CC1=C(C(=O)N(C)C)CC(CC(=O)NCc2cccs2)C(=O)N1Cc1ccc(F)cc1 (centres undefined)	nt	nt	nt	1	nt	nt
O=C1OCC/C1=C1/NCCNC1=O	nt	nt	nt	0	nt	nt
CC(=O)c1cccc(Nc2c3c(nc4ccccc24)CCC3)c1	6	23	55*	13	21	70*	Full FLuc ctr=72*
O=C(NCC(O)c1nc2ccccc2[nH]1)c1cc([N+](=O)[O-])ccc1F (centres undefined)	nt	nt	nt	-4	nt	nt
Cc1cc(=O)oc2cc(OCc3ccc(C(=O)OCC(=O)NC4CCS(=O)(=O)C4)cc3)ccc12 (centres undefined)	-10	6	51*	2	-5	15
O=C(NC12CC3CC(CC(C3)C1)C2)N1CCN(c2ccccc2)CC1	12	20	15	0	26	nt
Cc1ccc(C(=Cc2ccc([N+](=O)[O-])cc2)C(=O)O)cc1	nt	nt	nt	0	nt	nt
Cc1nn(Cc2c(Cl)cccc2Cl)c(Cl)c1/C=C/C(=O)OCC(=O)NCC(F)(F)F	-24	-6	79*	-6	-5	25
OC(c1ccccc1)c1nc(-c2cncnc2)cs1 (centres undefined)	nt	nt	nt	2	nt	nt
COCC(=O)Nc1ncc(S(=O)(=O)c2ccc([N+](=O)[O-])cc2)s1	34	37	11	-1	36	nt
CCc1nc2ccc(C(=O)N(C)CCCN(C)C)cn2c1N(C=O)CCC(C)C	nt	nt	nt	-2	nt	nt
CCCS(=O)(=O)NC(=O)C1(C)CCCN(C(=O)c2oc3ccccc3c2C)C1 (centres undefined)	nt	nt	nt	1	nt	nt
CCN1C(=O)CC(c2ccccc2)N(C2CCCC2)c2nc(Nc3ccc(C(=O)NC4CCN(C)CC4)cc3OC)ncc21 (centres undefined)	3	-2	98*	-3	10	46*	Full FLuc ctr=78*
O=C(Cc1ccc(S(=O)(=O)N2CCOCC2)s1)Nc1ccccc1Br	11	27	66*	2	25	0
Oc1c(Br)cc(Br)cc1/C=N/N1CCN(Cc2ccccc2)CC1	nt	nt	nt	9	nt	nt
Clc1nc(-c2cccnc2)nc2scc(-c3ccccc3)c12	21	30	18	1	36	nt
O=C(Nc1cccc([N+](=O)[O-])c1)N1CCCc2ccccc21	-12	16	19	10	15	nt
Cc1ccc(S(=O)(=O)NCC(=O)OCC(=O)N2CC(C)OC(C)C2)cc1 (centres undefined)	-3	3	-3	-1	1	nt
Cc1ccnc(NC(=O)CSc2cc(=O)n(C)c3ccccc23)c1	5	24	83*	2	5	76*	Full FLuc ctr=127*
N/C(=N\NC(=O)c1sccc1OCc1ccc(Cl)cc1Cl)c1ccccn1	-12	0	62*	0	10	65*	Full FLuc ctr=35
O=[N+]([O-])c1cc(-c2nc(-c3ccncc3)no2)ccc1Cl	-16	-10	99*	2	-4	81*	Full FLuc ctr=23
Cc1cc(SCC(=O)Nc2ccc3[nH]c(=O)[nH]c3c2)nc2ccccc12	-22	-7	87*	0	-14	-7

Screens deposited in PubChem by Sanford-Burnham Center for Chemical Genomics.
